Compound activity from PubChem.
In the library only some 13% were active in any assay of this set; here they are far more common.
HCMV inh: human cytomegalovirus inhibition; HFF cells, HCMV-luciferase reporter, 72 h; active compounds read low; hit rate 4.5% among 410,000; AID 1259415; activity change, negative = inhibition, % at 57.5 µM; in the data active means activity change below about -60%; inconclusive means no clear call, values can overlap the other calls; inactive means above about -39%
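Luciferase read-out from HCMV-luciferase-infected HFFs (MOI 1 PFU/cell) 72 h post infection at 37C; compounds added after 16 h cell attachment; activity normalized between buffer-only basal and Salinomycin (10uM) inhibitor controls.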
Pf growth 96h: inhibits malaria parasite growth, 96 h; P. falciparum luciferase reporter growth, 96 h; Potency, µM (highest dose often 28.7 µM), inactives show top-dose activity change, negative = inhibition, hits mostly inhibitors; hit rate 6.9% among 320,000; AID 504834; further: potency means the concentration at half of the fitted maximal effect
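Erythrocytes infected with luciferase-expressing P. falciparum were dispensed at 2% hematocrit and 0.05% parasitemia (final), then incubated with compounds 96 hours at 37 C in 5% CO2. Luminescence after detection reagent addition reported growth.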
HCV inh: blocks hepatitis C virus; hit rate 3.4% among 340,000; Potency, µM (highest dose often 41.8 µM), for inactives: at the top dose activity change, negative = inhibition, hits mostly inhibitors; AID 651820; Huh7.5.1 HCVcc-Cre infection, luciferase reporter, 44 h; further: potency means the concentration at half of the fitted maximal effect
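Infectious HCV cell culture screen: compound-treated cells (1,000/well, pre-plated 4 h) are infected with HCVcc-Cre at roughly 0.5 moi and grown 44 h. Infection is quantified by luciferase signal after 15 min substrate incubation at room temperature.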
Pf growth 48h: inhibits P. falciparum growth in the first generation, 48 h | P. falciparum luciferase growth in erythrocytes, 48 h | Potency, µM (top dose mostly 28.7 µM), without a hit: at the highest dose activity change, negative = inhibition, actives largely listed as inhibitors | hit rate 5.9% among 310,000 | AID 504832; further: potency means the concentration at half of the fitted maximal effect
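Read-out is firefly luciferase luminescence from an integrated reporter in P. falciparum, so falling signal marks reduced parasite growth. Infected erythrocytes were at 2% hematocrit and 0.1% parasitemia (final) in Albumax-supplemented RPMI 1640.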
Numbers without * were called inactive; ? = inconclusive; nt = not tested or not shown. Unless noted, the call rests on the fitted dose curve; in most records, active means well fitted inhibition curve with a large enough effect; inconclusive means small, poorly fitted or top-dose-only effect, or another doubt; inactive means no such curve, though single readings can be large or run the other way. On the % scale 0 is the no-effect control and ±100 the full control effect.

SMILES	HCMV inh	Pf growth 96h	HCV inh	Pf growth 48h
COc1ccc(-c2nc(NC(=O)c3c(C)noc3C)sc2C)cc1	-61*	-23%	?	?
Cc1ccc(S(=O)(=O)N2CCCCC2)cc1NC(=O)COC(=O)c1cccn1C	0	nt	13µM*	nt
COc1cccc(NC(=O)CSc2nc3c(sc4ccccc43)c(=O)n2CCCN2CCCC2)c1	-102*	20%	?	10µM*
Cc1cc(C)c(C2=NOC(O)(C(F)(F)F)C2)c(=O)[nH]1 (stereo unspecified)	-38	nt	-3%	12%
CCc1ccc(NC(=O)CC2C(=O)N(c3cccc(OC)c3)C(=O)N2C2CCCC2)cc1 (stereo unspecified)	-4	nt	nt	nt
Cc1ccc(NC(=O)c2cc(S(=O)(=O)N(C)C)ccc2N2CCCC2)cc1S(=O)(=O)N(C)C	26	10µM*	?	?
COc1cccc(-n2c(-c3ccc(Cl)cc3)cc3c2CC(C)(C)CC3=O)c1	-2	nt	nt	nt
CC(=O)Cc1cc(O)c2ccccc2c1OC(=O)c1ccc(Br)cc1	-9	5.9µM*	-16%	2.9µM*
Cc1cc2n(n1)C(c1ccc(N(C)C)cc1)Nc1ccccc1-2 (stereo unspecified)	136	2%	?	86%
Cc1cccc(NC(=O)C(Cc2ccccc2)N2Cc3ccccc3C2=O)c1C (stereo unspecified)	-23	nt	nt	nt
COc1ccc(CCNC(=O)c2c(C)oc3ncnc(N4CCOCC4)c23)c(OC)c1	-2	nt	nt	nt
CN1C(=O)/C(=C\N2CCc3ccccc32)C(=O)NC1=S	80	9.3µM*	19%	24%
COc1ccc(/C=C/C(=O)NCCc2c[nH]c3ccccc23)cc1OC	0	15µM*	-28%	8.3µM*
O=[N+]([O-])c1ccc(O)c(-c2nc(-c3ccccc3)c(-c3cccs3)[nH]2)c1	-103*	?	6.3µM*	16%
CCc1ccccc1NCc1nnc2n1CCCCC2	3	nt	nt	nt
Cc1nc(NC(=O)c2ccco2)sc1-c1csc(Nc2ccc(Cl)cc2)n1	?	9.3µM*	2.5µM*	9.3µM*
COC(=O)c1cc2oc(C)cc2n1Cc1cccc(Cl)c1	14	nt	nt	nt
Cc1ccc(-n2c(SCC(=O)Nc3ccc4c(c3)OCO4)nc3c([nH]c4ccccc43)c2=O)cc1	-40	nt	nt	nt
CCOc1ccc(NC(=O)Cn2cc(S(=O)(=O)NC)c(S(=O)(=O)NC)c2)cc1	0	nt	nt	nt
COc1ccc2c(c1)C(=O)N1[C@H]3c4cc(Br)ccc4OC[C@@H]3[C@H](c3ccccc3)[C@]1(C)C(=O)N2	nt	12µM*	?	?
Cc1ccc2[nH]c(=O)c3cc(C(=O)N(C)c4ccc(Br)cc4)sc3c2c1	31	nt	nt	nt
C/C(=N\NC(=O)c1ccn(C)n1)c1ccc(NC(=O)C2CCCC2)cc1	-36	12%	10%	27%
Cc1ccnc(N2C(=O)C3C4CC(C(Br)C4Br)C3C2=O)c1 (stereo unspecified)	-21	9.3µM*	4%	20%
CCCOc1ccc(C(=O)Nc2cccc(-c3nc4ccccc4[nH]3)c2)cc1	-88*	nt	nt	nt
COc1cc2c3nnc(-c4ccccc4)c-3cn(Cc3ccccc3F)c2cc1OC	-97*	?	?	?
SMILES	HCMV inh	Pf growth 96h	HCV inh	Pf growth 48h
O=C(CN1C(=O)COc2ccc(S(=O)(=O)N3CCOCC3)cc21)Nc1ccc(F)c(Cl)c1	5	nt	nt	nt
Cc1noc2ncnc(N3CCN(c4cccc(Cl)c4)CC3)c12	-72*	?	10µM*	?
COc1ccccc1CNS(=O)(=O)c1ccc2c(c1)CC(C)N2C(=O)C1CC1 (stereo unspecified)	?	0%	?	?
O=C(c1ccccc1)N1CCN(CC(O)COc2ccc(Br)cc2)CC1 (stereo unspecified)	21	9.3µM*	-7%	-6%
C=CCc1cc(Cl)ccc1OCCCNC(C)CC (stereo unspecified)	?	-23%	13µM*	?
CCOc1ccc(C2CC(c3c(O)n(C4CCCCC4)c(=O)[nH]c3=O)=Nc3ccccc3S2)cc1 (stereo unspecified)	-17	nt	nt	nt
CC(C)c1ccc(NC2CCCN(C(=O)c3cccc4nccnc34)C2)cc1 (stereo unspecified)	-21	4.7µM*	17%	0%
O=C(N/N=C/c1ccc(Br)s1)c1ccccc1[N+](=O)[O-]	1	2%	-20%	6%
Cc1ccc(OCc2cc(C(=O)N3CCN(C4CCCCC4)CC3)no2)cc1C	114	37%	-26%	?
Cc1noc(C)c1COc1ccccc1C(=O)NC(C)c1ccc(Cl)cc1 (stereo unspecified)	-13	5.2µM*	?	13µM*
Cc1oc2ccc(O)c(CN3CCOCC3)c2c1C(=O)Nc1cccc(C(F)(F)F)c1	7	nt	nt	nt
COc1nc(N=C(N)N)nc2ccc(C)cc12	-102*	?	?	2.6µM*
CCCN(CCC)c1cc(=O)nc2ccccn12	-4	nt	nt	nt
CCOCCCn1c(SCC(=O)Nc2ccc(C(C)C)cc2)nc2c(sc3ccccc32)c1=O	11	nt	nt	nt
Cc1ccc2nc(SCC(=O)Nc3ccccc3N3CCOCC3)c(C#N)cc2c1	?	?	?	7.4µM*
CCOCCCNC(=O)c1ccc2c(=O)n(CCc3ccccc3)c(=O)[nH]c2c1	9	nt	nt	nt
C=CCOc1c(Br)cc(CNc2ccc3[nH]c(=O)[nH]c3c2)cc1OCC	?	10µM*	?	2%
CC(=O)c1cccc(NC(=O)Cn2c(=O)oc3cc(S(=O)(=O)NCc4ccccc4)ccc32)c1	0	nt	nt	nt
COc1ccc(Nc2nc3c(C)cccc3cc2C#N)cc1	-21	34%	?	?
Cc1ccc(Nc2nc(-c3ccc(S(=O)(=O)N4CCCC4)cc3)cs2)cc1C	nt	1.7µM*	4µM*	1.9µM*
CN(c1ccccc1)S(=O)(=O)c1cccc(NC(=O)CSc2ncn[nH]2)c1	-68*	6%	?	16%
OC1(c2ccc(OC(F)F)cc2)CSC(=Nc2cccnc2)N1Cc1ccco1 (stereo unspecified)	-9	?	11µM*	?
CC[N+]1(CC)CC2=Cc3c(ccc4ccccc34)C(C)C2C1 (stereo unspecified)	-36	1.5µM*	-8%	2.3µM*
NC(=O)CCC(=O)N1CCCC(C(=O)c2ccc(C(F)(F)F)cc2)C1 (stereo unspecified)	-21	13µM*	-4%	4%
COc1ccc(OC2C(=O)N(Cc3ccc4c(c3)OCO4)C2c2sccc2C)cc1 (stereo unspecified)	-32	4.1µM*	?	?
CCOc1ccc(NC(=O)CN2CCN(CC(=O)Nc3ccccc3OCC)CC2)cc1	0	nt	nt	nt
O=C(NC1CCN(C(=O)Nc2cccc(F)c2)CC1)C1CCCCC1	4	12µM*	0%	-4%
Cc1ccc2c(=O)cc(C(=O)Nc3ccc(S(=O)(=O)Nc4onc(C)c4C)cc3)oc2c1	-38	24%	18%	27%
Cc1ncc(CO)c(/C=N/Nc2ccc(C(F)(F)F)cn2)c1O	-96*	2.3µM*	?	?
